Assay outcomes deposited in PubChem by National Center for Advancing Translational Sciences (NCATS).
BAZ2B inh = qHTS Assay for Inhibitors of BAZ2B; AlphaScreen BAZ2B-H3K14Ac peptide displacement; 4.4% of 360,000 active; AID 504333, 2011; Bromodomain adjacent to zinc finger domain protein 2B (Homo sapiens), Q9UIF8; Potency, µM (series often up to 114 µM), for the others: at the top dose activity change, negative = inhibition, actives largely listed as inhibitors; also: % is scaled to controls: 0 for no effect and ±100 for the full control effect; nearly all actives have a fitted effect of over 60% in size
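AlphaScreen displacement: compounds (up to 110uM) incubated 30 min at room temperature with a preformed 50 nM BAZ2B/50 nM biotinylated H3K14Ac peptide complex in PBS pH 7.4 with Tween-20. Donor and acceptor beads at 10 ug/mL final added, 20 min light-protected before reading.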
JMJD2A Tudor inh = qHTS Assay for Inhibitors of JMJD2A-Tudor Domain | Lysine-specific demethylase 4A (Homo sapiens), O75164 | Potency, µM (highest dose often 114 µM), for inactives: at the top dose activity change, negative = inhibition, actives largely listed as inhibitors | AlphaScreen JMJD2A-Tudor / H3K4me3 peptide binding | 4.4% of 390,000 active; also: % is scaled to controls: 0 for no effect and ±100 for the full control effect; nearly all actives have a fitted effect of over 50% in size
PLK1 PBD block = qHTS for Inhibitors of PLK1-PDB (polo-like kinase 1 - polo-box domain): Primary Screen; Potency, µM, without a hit: max response, negative = inhibition, actives largely listed as inhibitors; 2.8% of 360,000 active; Plk1 PBD binding of FITC phosphopeptide, fluorescence polarization; AID 720504, 2013; Serine/threonine-protein kinase PLK1 (Homo sapiens), P53350; also: series mostly up to about 57 µM; % is scaled to controls: 0 for no effect and ±100 for the full control effect; nearly all actives have a fitted effect of over 65% in size
G9a block = qHTS Assay for Inhibitors of Histone Lysine Methyltransferase G9a; AID 504332, 2011; Potency, µM (doses to about 102 µM), inactives show at the top dose activity, negative = inhibition, hits mostly inhibitors; 8.8% of 350,000 active; G9a H3K9 monomethylation, AlphaScreen, 2 h; Histone-lysine N-methyltransferase EHMT2 (Homo sapiens), Q96KQ7; also: % is scaled to controls: 0 for no effect and ±100 for the full control effect; nearly all actives have a fitted effect of over 75% in size
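Compounds were preincubated with 20 nM G9a for 15 min, after which biotinylated H3K9 peptide (500 nM) and SAM (20 uM) started a 2 h room-temperature reaction. Monomethylated product was quantified by antibody-based AlphaScreen chemiluminescence.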
Sfp PPTase inh = qHTS Assay for Inhibitors of Bacillus subtilis Sfp phosphopantetheinyl transferase (PPTase). AID 1490, 2009. 3.5% of 310,000 active. Biochemical Sfp PPTase activity, qHTS. Potency, µM, without a hit: largest response in the series, negative = inhibition, usual class: inhibitors;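 also: the enzyme is Sfp with the accession as filed and its product quenches rhodamine fluorescence; 0% = enzyme reaction without inhibitor and -100% = no enzyme wells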
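Fluorescence-quenching assay: 15 nM Sfp-PPTase preincubated 15 min at room temperature with compound, then 5 uM rhodamine-CoA and 12.5 uM BHQ-2-labelled YbbR peptide added. Fluorescence (ex 525/em 598 nm) read at start and after 30 min; difference gives rate.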
HP1b binding inh = HTS for Inhibitors of HP1-beta Chromodomain Interactions with Methylated Histone Tails; Chromobox protein homolog 1 (Homo sapiens), P83916; AlphaScreen HP1-beta / biotin-H3K9me3 peptide binding; Potency, µM (series often up to 114 µM), without a hit: at the highest dose activity change, negative = inhibition, actives largely listed as inhibitors; 0.56% of 390,000 active; also: nearly all actives have a fitted effect of over 70% in size
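Compound inhibition of the preformed complex between 50 nM HP1-beta and 50 nM biotinylated H3K9me3 peptide was read by AlphaScreen. Buffer was PBS pH 7.4 with 0.01% Tween-20. Incubations ran 30 min at room temperature, with 10 ug/mL donor/acceptor beads.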
Active calls of the source: *; ? = inconclusive; / = no result given; [ ] = another dose, or the depositor's remark. This is a sample that favours compounds with a hit; in the whole collection about 12% have one here. Calls follow the shape of the dose curve; as a rule, active = well fitted curve in the direction sought with a large enough effect; inconclusive = small, poorly fitted or top-dose-only effect, or another doubt; inactive = no such curve, though single readings can be large; an effect the other way counts as inactive or inconclusive. Potency is read from the fitted curve at half-maximal effect.

SMILES | BAZ2B inh | JMJD2A Tudor inh | PLK1 PBD block | G9a block | Sfp PPTase inh | HP1b binding inh
COc1cc(OC)cc(C(=O)c2c(C)c(C#N)c3ccccn23)c1 | 5.5% | 33.8% | 0.2% | -1.4% | 3.7% | 70.9%
COc1cccc(Cn2c(=O)cnc3cnc(N4CCOCC4)nc32)c1 | / | / | / | 9.3%[12.7 µM] | 2.1% | /
COC(=O)c1ccc(CSc2ccc3nnc(-c4ccc(OC)cc4)n3n2)o1 | -6.4% | / | / | -8.5%[59 µM] | 11.0% | /
COc1cc(C(=S)N2CCCCC2)ccc1O | -2.0% | 0.0% | ? | 50.1µM* | 44.7µM* | 16.1%
CC(=O)Nc1cccc(-c2ccnc3c2CC(C(=O)NCc2ccco2)O3)c1 (stereo not given) | / | / | -0.9% | / | / | /
CC(C)CNC(=S)N1CCN(Cc2ccc3c(c2)OCO3)CC1 | 22.4µM* | 20µM* | 2.2% | 15.8µM* | 79.4µM* | 25.1µM*
COCCCNC(=S)NNC(=S)Nc1ccc(F)cc1F | ? | 1.58µM* | -13.1% | 2.51µM* | 79.4µM* | -13.2%
Cc1ccc(S(=O)(=O)NNC(=S)NCC2CCCO2)cc1 (stereo not given) | -15.1% | -13.8% | -2.0% | 25.1µM* | -15.4% | -15.6%
Cn1cnc2c(NCc3ccccc3)nc(Cl)nc21 | / | -5.0% | / | / | / | 19.7%
COc1ccc2c(c1)C(=O)c1ccccc1CO2 | 108.7% | 44.5% | -0.8% | -42.6%[59 µM] | 28.2µM* | 107.1%
Cc1ccc(CN2CCSc3ccc(C(=O)Nc4ccc(C)cc4)cc32)cc1 | -6.0% | -9.9% | / | -22.7%[59 µM] | / | 32.8%
COc1ccc(N2C(=NC(=O)C3CCCCC3)SC3CS(=O)(=O)CC32)c(OC)c1 (stereo not given) | -28.4% | 28.2µM* | 11.9µM* | 65.5% | 12.8% | 5.9%
COCCOC(=O)C1=C(C)NC2(O)c3ccccc3C(=O)C12O (stereo not given) | -11.9% | 5.5% | -13.0% | -33.3%[59 µM] | 89.1µM* | 59.6%
COc1ccc(CN(CC(O)COc2cccc3[nH]cc(C)c23)C(C)(C)C)cc1 (stereo not given) | ? | 50.1µM* | -7.2% | ? | 5.7% | ?
COc1cccc(-c2nnc(-c3ccco3)o2)c1 | 5.1% | 50.1µM* | 29.9µM* | -8.3% | 5.7% | -1.5%
Cc1cccc(NC(=S)N(CCCN2CCOCC2)Cc2ccccn2)c1 | 4.7% | -13.6% | -8.3% | 4.9%[59 µM] | 8.1% | 0.5%
O=C(Nc1cccc2cccnc12)C(Cl)(Cl)Cl | / | 17.1% | / | / | / | 62.0%
N#Cc1c(Sc2ncc(C(F)(F)F)cc2Cl)nsc1C/C=N\OCc1c(F)cccc1Cl | 39.8µM* | ? | -9.4% | 10µM* | 4.5% | -23.1%
O=C(NCc1ccco1)C12CC3CC(C1)CC(C(=O)NCc1ccco1)(C3)C2 | -1.0% | -24.6% | -4.7% | ? | -9.5% | 11.4%
Cc1ccc(-n2c(CCC(=O)O)ccc2-c2cccs2)cc1C | ? | ? | -19.8% | ? | 44.7µM* | -3.5%
O=[N+]([O-])C(/C=C(\Cl)[N+](=O)[O-])=C(N1CCCCC1)N1CCCCC1 | -18.5% | -11.8% | 13.3% | ? | 14.0% | 6.9%
COc1ccccc1NC(=O)C(=O)N/N=C(\C)CC(=O)Nc1ccccn1 | 79.4µM* | -8.3% | 1.1% | / | 6.1% | 44.1%
C[C@]12CCC[C@H](O1)c1c(cc3c(c1O)C(=O)c1c(O)cc(O)cc1C3=O)O2 | / | 35.5µM* | ? | / | / | ?
CC(C)C[C@H](NC(=O)NCc1ccccc1Cl)C(=O)O | 9.1% | -7.7% | -1.5% | 2.0%[59 µM] | 17.1% | 35.0%
CCN(CC)CCCN(C(=O)c1ccccc1C)c1nc(-c2ccc(OC)cc2)cs1 | 50.1µM* | 44.7µM* | -1.0% | -36.4%[0.501 µM] | ? | -9.5%
O=C(NNC(=O)c1ccncc1)Nc1ccc(Cl)cc1 | / | 4.2% | -0.8% | / | / | 19.9%
COc1ccc(C(=O)COC(=O)/C=C/c2ccccc2)c(OC)c1 | 50.1µM* | -5.7% | -9.9% | 15.4%[12.7 µM] | / | 17.3%
